About 140 (11%) of roughly 1,300 compounds were called active. How the calls were made is not given here. Only a sample is shown. Results with a measured potency or affinity are listed apart.
These compounds were tested against Prostaglandin E2 receptor EP2 subtype (Homo sapiens) (UniProt P43116) (assay: EP2 receptor modulators, dose response, cell-based, human EP2, PGE2 EC50 shift (AID 1421)). Details: EP2-expressing cells, PGE2 EC50 shift by compound; at 20 µM.
Sequence of Prostaglandin E2 receptor EP2 subtype (Homo sapiens) (P43116 whole entry, looked up): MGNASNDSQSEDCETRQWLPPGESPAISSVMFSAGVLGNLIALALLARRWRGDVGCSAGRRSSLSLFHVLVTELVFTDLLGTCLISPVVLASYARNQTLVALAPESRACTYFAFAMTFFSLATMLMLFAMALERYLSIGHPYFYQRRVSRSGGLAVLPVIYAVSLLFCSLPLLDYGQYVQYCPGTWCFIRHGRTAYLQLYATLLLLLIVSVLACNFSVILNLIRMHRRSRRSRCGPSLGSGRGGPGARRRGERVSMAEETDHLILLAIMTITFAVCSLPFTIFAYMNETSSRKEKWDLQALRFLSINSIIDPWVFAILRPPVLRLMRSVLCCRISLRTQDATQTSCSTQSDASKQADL

PGE2 EC50 with compound, inactive:
Cc1ccc(C(=O)N2N=C(c3ccccc3)CC2(O)C(F)(F)F)o1 (stereo unspecified) 0.31 nM
CCOc1cc(/C=N/NC(N)=O)ccc1OC(=O)c1ccc(C)cc1 0.42 nM
Cc1ccc2nc(-c3ccncc3)cc(-c3ccccc3)c2c1 0.17 nM
Nc1nc(Cc2ccccc2)nc(Cc2ccccc2)c1-c1ccccc1 0.43 nM
CC(C)c1ccc(OCC(=O)NC(=S)Nc2ccc3c4c(cccc24)CC3)cc1 18.6 nM
O=c1c2c(n3nnnc3n1-c1ccccc1)-c1ccccc1CC21CCCC1 0.77 nM
Nn1cnc2c(c1=O)C1(CCCCC1)Cc1ccccc1-2 0.34 nM
CCCn1c(SCC(=O)Nc2sc(C)c(C)c2C(=O)OCC)nc2c1c(=O)n(C)c(=O)n2C 0.47 nM
CCCCN1C=C(C(=O)OC)C(c2ccccc2Cl)C(C(=O)OC)=C1 0.38 nM
COc1ccc(C(=O)c2cnc3ccccc3c2-c2ccccc2)cc1 0.79 nM
CCCCOc1c(Br)cc(/C=N/O)cc1OCC 0.48 nM
O=C(CSc1nnc(-c2cc3ccccc3cc2O)n1Cc1ccco1)c1ccc(F)cc1 0.83 nM
COC(=O)c1c(NC(=O)CSc2nnc(-c3cccnc3)n2Cc2ccco2)sc(C)c1C 0.69 nM
CC(=O)c1ccc(S(=O)(=O)NCCCC(=O)NCCc2ccccn2)cc1 0.92 nM
CC(C)Cc1nc2sc3c(=O)[nH]cnc3c2c2c1CCC2 0.65 nM
C#CCSc1nc(Cc2ccc(Cl)cc2)nc2ccccc12 0.25 nM
Cc1cc(C(=O)CSc2nc3ccccc3c(=O)n2C)c(C)n1Cc1ccc2c(c1)OCO2 0.29 nM
CC(C)CCn1c(N2CCN(c3cccc(Cl)c3)CC2)nc2c1c(=O)[nH]c(=O)n2C 0.57 nM
COc1ccc(Cn2c(-c3ccc(OC)cc3)nc3ccccc32)cc1 0.8 nM
Clc1ccc(Cn2c(/C=C/c3ccco3)nc3ccccc32)cc1 0.66 nM
N#CCSc1nc2sc3c(c2c(=O)n1C1CCCCC1)CCCC3 0.32 nM
